This excerpt belongs to a sample that is enriched for hits.
Cruzain inh Det: qHTS Assay for Promiscuous and Specific Inhibitors of Cruzain (with detergent) | Cruzipain (Trypanosoma cruzi), P25779 | purified cruzain, Z-FR-AMC fluorescence, 0.01% Triton | Potency, µM, without a hit: max response, negative = inhibition, usual class: inhibitors | 0.43% of 200,000 active;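 also: potency is read from the fitted curve at half-maximal effect; plate controls were neutral wells for no effect and buffer without enzyme for full effect; nearly all actives have a fitted effect of over 40% in size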
Target sequence (P25779 123-467 limits assumed): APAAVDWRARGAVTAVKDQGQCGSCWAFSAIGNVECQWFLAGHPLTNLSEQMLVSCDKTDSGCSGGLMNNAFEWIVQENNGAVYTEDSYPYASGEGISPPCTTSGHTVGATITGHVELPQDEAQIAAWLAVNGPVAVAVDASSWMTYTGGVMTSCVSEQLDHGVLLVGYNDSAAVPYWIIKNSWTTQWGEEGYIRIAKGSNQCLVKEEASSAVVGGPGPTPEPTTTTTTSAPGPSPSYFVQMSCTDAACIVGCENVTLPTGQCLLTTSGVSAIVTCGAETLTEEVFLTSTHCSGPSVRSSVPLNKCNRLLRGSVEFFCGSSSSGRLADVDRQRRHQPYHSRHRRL
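Steps: dispense cruzain (1.5 nM final) in acetate buffer pH 5.5 with DTT and 0.01% Triton X-100; pin-transfer compounds; incubate 15 min RT; add Z-FR-AMC (2 uM final); read fluorescence every 30 s, using the 60 s intensity change.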
NS1 inh: qHTS Assay for Inhibitors of Influenza NS1 Protein Function; 0.4% of 270,000 active; Potency, µM (titrated, usually from 46.1 µM), without a hit: at the highest dose activity, positive = more growth; AID 2326, 2010; calls by dose curve; also: potency is read from the fitted curve at half-maximal effect; actives are rising curves; nearly all actives have a fitted effect of over 50% in size
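Read-out: OD600 growth recovery of NS1-expressing budding yeast. Cells grown overnight at 30C in -URA glucose medium, washed, resuspended and diluted 1:100 in 2% galactose assay medium, pH 6.0. Same strain lacking NS1 served as positive control.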
Cruzain inh noDet: qHTS Assay for Promiscuous and Specific Inhibitors of Cruzain (without detergent) | Cruzipain (Trypanosoma cruzi), P25779 | purified cruzain, Z-FR-AMC fluorescence, no detergent | Potency, µM, inactives show max response, negative = inhibition, usual class: inhibitors | 2.3% of 200,000 active | AID 1476, 2009;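 also: potency is read from the fitted curve at half-maximal effect; plate controls were enzyme without inhibitor for no effect and buffer without enzyme for full effect; nearly all actives have a fitted effect of over 40% in size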
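Purified cruzain at 1.5 nM, pre-incubated 15 min with compound at room temperature in 100 mM sodium acetate pH 5.5, 5 mM DTT, 0.00005% Triton X-100. Reaction started with 2 uM Z-FR-AMC; AMC fluorescence increase over 60 s gives rate.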
NS1 inh valid: Assay for Inhibitors of Influenza NS1 Protein Function: Hit Validation. shares compounds with NS1 inh. 1,400 tested, under 10 active. influenza NS1 function cell assay, 15-point titration. activity change, negative = inhibition, % at 32.9 µM; calls by dose curve; also: 0% is about no effect
Flu PR8 replic: Assay for Inhibitors of Influenza NS1 Protein Function: Influenza virus replication assay in MDCK cells infected with virus A/PR/8/34; shares compounds with NS1 inh; MDCK infected influenza A/PR/8/34, virus titer TCID50; active compounds read low; virus titer (log TCID50), log10 TCID50 at 5 µM; 30% of 95 active; call rule not given here
Active calls of the source: *. Unless noted, calls follow the shape of the dose curve; as a rule, active = well fitted curve in the direction sought with a large enough effect; inconclusive = small, poorly fitted or top-dose-only effect, or another doubt; inactive = no such curve, though single readings can be large; an effect the other way counts as inactive or inconclusive.

`Cc1ccc2c(C)nc(/N=C(\N)NC(=O)N3c4ccccc4Sc4ccccc43)nc2c1` gave Cruzain inh Det -6%, NS1 inh inconclusive, Cruzain inh noDet inconclusive and NS1 inh valid 2.
Screening COc1cccc(NC(=O)Cn2cc(C#N)c3ccccc32)c1 returned Cruzain inh Det -4%, NS1 inh 18% and Cruzain inh noDet 1%.
For COc1ccc(S(=O)(=O)c2cc(NS(=O)(=O)c3ccc(Cl)cc3)c(C)c(C)c2O)cc1 the results were Cruzain inh Det -6% and Cruzain inh noDet 18%.
Screening Cn1c(=O)c2c(nc(SCC(=O)Nc3ccc(OC(F)(F)F)cc3)n2Cc2cccc(C(F)(F)F)c2)n(C)c1=O returned Cruzain inh Det 0% and Cruzain inh noDet -8%.
Screening CCN(C(=O)CSc1nc2ccccc2n1Cc1cc(C)ccc1C)c1ccccc1 returned Cruzain inh Det -1% and Cruzain inh noDet 9%.
`COCCn1c(=O)cnc2cnc(Oc3ccccc3)nc21` gave Cruzain inh Det -2% and Cruzain inh noDet 1%.
NCC[C@H](O)C(=O)N[C@H]1C[C@@H](N)[C@@H](O[C@H]2O[C@@H](CN)[C@@H](O)[C@@H](O)[C@@H]2O)[C@@H](O)[C@@H]1O[C@H]1O[C@@H](CO)[C@@H](O)[C@@H](N)[C@@H]1O was read as Cruzain inh Det -1% and Cruzain inh noDet 0%.
`NC(=O)[C@H]1CC2(CC(c3cccc(NC(=O)CC(c4ccccc4)c4ccccc4)c3)=NO2)CN1C(=O)CC(c1ccccc1)c1ccccc1` (some centres not stated) gave NS1 inh 7.1µM*, NS1 inh valid 12 and Flu PR8 replic 8.
CCn1c2ccccc2c2cc(NC(=O)c3coc(=O)c(Br)c3)ccc21 was read as NS1 inh 4%.
For NC(=O)C1CCN(Cc2nc(-c3ccccc3)no2)CC1 the results were Cruzain inh Det -3%, NS1 inh 12% and Cruzain inh noDet 9%.
O=C1C(c2ccncc2)=C(O)c2ccccc21 was read as Cruzain inh Det -5%, NS1 inh 0.25µM*, Cruzain inh noDet -6% and NS1 inh valid -3.
`Cc1cc2nc(-c3ccc(SCC(=O)Nc4ccc5c(c4)OCCO5)nc3)[nH]c2cc1C` gave Cruzain inh Det -5%, NS1 inh 1.3µM*, Cruzain inh noDet 16µM* and NS1 inh valid -1.
`CCOC(=O)c1c(NC(=S)NC)sc2c1CC(C)(C)SC2` gave Cruzain inh Det -26%, NS1 inh 1% and Cruzain inh noDet -24%.
For COc1cccc(Nc2nc3ccc(C)cc3nc2-n2nc(C)cc2C)c1 the results were Cruzain inh Det 1% and Cruzain inh noDet -3%.
Screening Cc1cc(-c2ccccc2)c2c(=O)[nH][nH]c2n1 returned Cruzain inh Det -2%, NS1 inh 10µM*, Cruzain inh noDet 2% and NS1 inh valid inconclusive.
`Cc1nc(N2CCOCC2)c2nc(-c3ccccc3)n(CCCN3CCOCC3)c2n1` gave Cruzain inh Det -3% and Cruzain inh noDet -7%.
`CC1CCc2cc(F)ccc2N1C(=O)CSc1nnc2c(n1)[nH]c1ccc(F)cc12` (configuration not stated) gave Cruzain inh Det 11%, NS1 inh inconclusive, Cruzain inh noDet -7% and NS1 inh valid 3.
Screening O=C(CSc1nnnn1-c1ccccc1)CC(=O)Nc1ccc(Cl)cc1 returned Cruzain inh Det -18%, NS1 inh 2.5µM*, Cruzain inh noDet inconclusive and NS1 inh valid 10.
Screening CCCCn1c(S(=O)(=O)O)nc2ccccc21 returned Cruzain inh Det 0%, NS1 inh 1% and Cruzain inh noDet -6%.
Screening C=C(C(=O)C(C)(C)O)C(O)c1ccc([N+](=O)[O-])cc1 (configuration not stated) returned Cruzain inh Det 5% and Cruzain inh noDet -11%.
`CC1=C(C(=O)OC(C)C)C(c2cccc([N+](=O)[O-])c2)n2c(cc(=O)[nH]c2=S)N1` (configuration not stated) gave Cruzain inh Det -10%, NS1 inh 11µM*, Cruzain inh noDet 1% and NS1 inh valid 36.
Screening COc1ccc(-c2nc(C)c(CCNC(=O)C(=O)Nc3cccc(F)c3)s2)cc1OC returned Cruzain inh Det -2% and Cruzain inh noDet -14%.
For COc1ccc(OC)c(-n2c(C)nc3cc(C(=O)O)ccc32)c1 the results were Cruzain inh Det 6%, NS1 inh 14µM*, Cruzain inh noDet -6% and NS1 inh valid 19.
Screening CC/C=C/C#N returned Cruzain inh Det 3% and Cruzain inh noDet 4%.
OC[C@@H]1[C@@H](c2ccccc2)C(c2ccc(F)cc2)=NN1c1ccccc1 was read as Cruzain inh Det -10% and Cruzain inh noDet inconclusive.
For COc1ccc(NC(=O)c2cc(-c3ccco3)on2)c(OC)c1 the results were NS1 inh inconclusive and NS1 inh valid -15.
`O=C(Nc1nnc(CCS(=O)(=O)c2ccc3ccccc3c2)s1)c1cccs1` gave Cruzain inh Det -1%, NS1 inh 11% and Cruzain inh noDet inconclusive.
For Cc1ccc(N=Cc2nc(-c3ccco3)oc2O)cc1 the results were Cruzain inh Det -16%, NS1 inh -9% and Cruzain inh noDet -16%.
For Clc1cccc(CN2CCC(Cc3ccccc3)CC2)c1 the results were Cruzain inh Det 5%, NS1 inh inconclusive, Cruzain inh noDet 3% and NS1 inh valid -2.
COc1ccccc1-n1cc(-c2ccc(Br)cc2)[nH]c1=S was read as NS1 inh 4.5µM* and NS1 inh valid -10.
Screening CN(C(=O)c1cc(S(=O)(=O)N2CCc3ccccc32)cn1C)C1CCCCC1 returned NS1 inh -4%.
For CSc1cc(-c2ccc(Cl)cc2)c(C(=O)NC(C)C)s1 the results were Cruzain inh Det -3%, NS1 inh -3% and Cruzain inh noDet 11%.
Screening O=C1CC(SCc2nc3ccccc3[nH]2)C(=O)N1c1ccc(F)cc1 (configuration not stated) returned Cruzain inh Det -7%, NS1 inh -56% and Cruzain inh noDet inconclusive.
`Cn1cnnc1SCC(C)(C)NS(=O)(=O)c1ccc(Cl)cc1` gave NS1 inh inconclusive and NS1 inh valid -7.

Source: PubChem
